These results are taken from PubChem BioAssay (Tox21).

Results filed as inconclusive are left out. The source made the active and inactive calls. The call rests on the fitted dose curve; in most records, active means well fitted cell-killing curve with a large enough effect in the repeat runs; inconclusive means weak or mixed curves, or effect the other way; inactive means flat fitted curve, though single readings scatter.
On the % scale 0 is the no-effect control and ±100 the full control effect.

One experiment is described as follows: cAMP Responsive Elements (CRE) small molecule antagonists, cell-based qHTS assay: qHTS cell viability counter screen (AID 2060913). Further: nearly all actives have a fitted effect of over 40% in size. To be noted: CRE-bla HEK293T viability, CellTiter-Glo luminescence, 5 h; series mostly up to 92.4 µM; viability change, negative = cytotoxic: at the top concentration. In a few lines:
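Viability of NKH477-stimulated (0.25 uM final) CRE-bla HEK293T cells is measured by CellTiter-Glo luminescence following 3 hrs compound exposure at 37 C.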
(In general: qHTS replaces the single test concentration by a dilution series.)
For `O=C(/N=N/C(=O)OCc1ccccc1)OCc1ccccc1`, the “viability change, negative = cytotoxic” value is 0.0139% (inactive).

For `CC(C)c1nnc2ccc(-c3ocnc3-c3cc(F)ccc3F)cn12`, the “viability change, negative = cytotoxic” value was -3.63% (inactive).

On to `CCCC[P+](CCCC)(CCCC)CCCC`, for which the Potency result is “inactive”.

Regarding `CCCCCCCCCCCCC`, the “viability change, negative = cytotoxic” value is -0.928% (inactive).

For `NCCC(O)(P(=O)(O)O)P(=O)(O)O`, the “viability change, negative = cytotoxic” value was 1.81% [at 42.5 µM] (inactive).

For the compound `COC(=O)CCCCCCCCC(=O)OC`, the “viability change, negative = cytotoxic” value was 0.756% (inactive).

Regarding `COc1cc2c(cc1N)oc1ccccc12`, the “viability change, negative = cytotoxic” value was -2.13% (inactive).

Take `Cc1c(C(=O)O)cccc1[N+](=O)[O-]`: the “viability change, negative = cytotoxic” value was -12.4% (inactive).

Turning to `Cc1ccc(O)cc1`, the Potency result is “inactive”.

In the case of `O=C(CCOCCOCCOCCOCCC(=O)Nc1c(I)cc(I)c(C(=O)O)c1I)Nc1c(I)cc(I)c(C(=O)O)c1I`, the “viability change, negative = cytotoxic” value was 2.57% [at 42.5 µM] (inactive).

For `CNCCCC1c2ccccc2C=Cc2ccccc21`, the “viability change, negative = cytotoxic” value is -2.11% [at 42.5 µM] (inactive).

As for `Cc1ccc(Br)cc1`, the “viability change, negative = cytotoxic” value was 4.8% (inactive).

`CCN(O)CC`: the “viability change, negative = cytotoxic” value was 4.85% (inactive).

Take `C1C2OC2C2C1C1CC2C2OC12` (stereo not given): the “viability change, negative = cytotoxic” value is 5.26% (inactive).

As for `CSc1ccc(/C=C2/C(C)=C(CC(=O)O)c3cc(F)ccc32)cc1`, the “viability change, negative = cytotoxic” value was -2.68% [at 42.5 µM] (inactive).

Regarding `CCCC(=O)OCCC(C)C`, the “viability change, negative = cytotoxic” value was 3.59% (inactive).

Regarding `OC[C@@H](O)C(O)[C@@H](O)CO` (stereo not given in full), the “viability change, negative = cytotoxic” value was 5.53% (inactive).

`CC(=O)SCC(CC(=O)c1ccc(C)cc1)C(=O)O` (stereo not given): the “viability change, negative = cytotoxic” value is 4.79% [at 42.5 µM] (inactive).

Regarding `CCN(CC)C(=O)c1ccc(O)c(OC)c1`, the “viability change, negative = cytotoxic” value is 5.27% [at 42.5 µM] (inactive).

As to `C[C@]12CC[C@@H]3c4ccc(O)cc4CC[C@H]3[C@@H]1CCC2=O`, the Potency entry was “inactive”.

Regarding `CCCCC1CCC(=O)O1` (stereo not given), the “viability change, negative = cytotoxic” value was 7.5% (inactive).

With `CNC[C@H](O)c1ccc(O)c(O)c1`, the Potency entry is “inactive”.

In the case of `COC(=O)CSc1cc(N=c2sc(=O)n3n2CCCC3)c(F)cc1Cl`, the “viability change, negative = cytotoxic” value was 0.536% (inactive).

`C=C1C[C@@]23CC[C@H]4[C@@](C)(CCC[C@@]4(C)C(=O)O[C@@H]4O[C@H](CO)[C@@H](O)[C@H](O)[C@H]4O)[C@@H]2CC[C@]1(O[C@@H]1O[C@H](CO)[C@@H](O)[C@H](O[C@@H]2O[C@H](CO)[C@@H](O)[C@H](O)[C@H]2O)[C@H]1O[C@@H]1O[C@H](CO)[C@@H](O)[C@H](O)[C@H]1O)C3`: the “viability change, negative = cytotoxic” value is 0.803% (inactive).

As for `CCOC(=O)C1=NN(c2ccccc2)C(=O)C1`, the “viability change, negative = cytotoxic” value is 0.0777% (inactive).

Turning to `CCC(C)OC(=O)c1ccc(O)cc1` (stereo not given), the Potency result was “inactive”.

As to `C=C(C)[C@@H]1CCC2=CC(=O)C[C@@H](C)[C@]2(C)C1`, the “viability change, negative = cytotoxic” value was -0.0929% (inactive).

`CC1=CC[C@@H](C(C)(C)O)CC1`: the “viability change, negative = cytotoxic” value is 5.04% (inactive).

`Cc1ccc(NC=O)c(C)c1`: the “viability change, negative = cytotoxic” value was 0.598% (inactive).

For the compound `C1=Cc2ccccc2C1`, the “viability change, negative = cytotoxic” value is -0.508% (inactive).

Turning to `C[C@]12CCC(=O)C=C1[C@@H]1C[C@@H]1[C@H]1[C@@H]3[C@@H]4C[C@@H]4[C@@]4(CCC(=O)O4)[C@@]3(C)CC[C@@H]12`, the “viability change, negative = cytotoxic” value is -1.69% [at 42.5 µM] (inactive).

On to `CC(C)CCCO`, for which the “viability change, negative = cytotoxic” value was -3.11% (inactive).

Turning to `CC(=O)Nc1ccc(N)cc1`, the “viability change, negative = cytotoxic” value is 15.4% (inactive).

For the compound `CCC(C(=O)NC(N)=O)c1ccccc1` (stereo not given), the “viability change, negative = cytotoxic” value is 1.65% (inactive).

For the compound `Cn1c(=O)c2c(ncn2CC(O)CO)n(C)c1=O` (stereo not given), the “viability change, negative = cytotoxic” value was 1.61% [at 42.5 µM] (inactive).

As to `OCC(O)CS` (stereo not given), the Potency result is “inactive”.

For the compound `CC/C(=C(/CC)c1ccc(O)cc1)c1ccc(O)cc1`, the Potency result was “inactive”.

`Nc1ccc(C(=O)OCCCOC(=O)c2ccc(N)cc2)cc1`: the “viability change, negative = cytotoxic” value was -5.91% (inactive).

Take `NC(=O)c1ccc([N+](=O)[O-])cc1Cl`: the Potency result was “inactive”.

With `CC/C=C\CCO`, the “viability change, negative = cytotoxic” value was -0.677% (inactive).

A further experiment can be described thus: cAMP Responsive Elements (CRE) small molecule agonists, cell-based qHTS assay: qHTS cell viability counter screen (AID 2060914). Further: nearly all actives have a fitted effect of over 50% in size. To be noted: CRE-bla HEK293T viability, CellTiter-Glo luminescence, 5 h; series mostly up to 92.4 µM; activity change, negative = cytotoxicity: at the top concentration. The method in brief: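 Cells are seeded and incubated 18 h, treated with compounds in DMSO for 3 h, read for the bla reporter, then given CellTiter-Glo; luminescence is measured after 30 min at room temperature.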
Consider `O=C(/N=N/C(=O)OCc1ccccc1)OCc1ccccc1`, for which the “activity change, negative = cytotoxicity” value is -3.18% (inactive).

For `CC(C)c1nnc2ccc(-c3ocnc3-c3cc(F)ccc3F)cn12`, the “activity change, negative = cytotoxicity” value is -9.54% (inactive).

For `CCCC[P+](CCCC)(CCCC)CCCC`, the Potency result was “inactive”.

Turning to `CCCCCCCCCCCCC`, the “activity change, negative = cytotoxicity” value is 0.425% (inactive).

Take `NCCC(O)(P(=O)(O)O)P(=O)(O)O`: the “activity change, negative = cytotoxicity” value was -0.845% [at 42.5 µM] (inactive).

With `COC(=O)CCCCCCCCC(=O)OC`, the “activity change, negative = cytotoxicity” value was 9.56% (inactive).

For the compound `COc1cc2c(cc1N)oc1ccccc12`, the “activity change, negative = cytotoxicity” value is 16.2% (inactive).

Consider `Cc1c(C(=O)O)cccc1[N+](=O)[O-]`, for which the “activity change, negative = cytotoxicity” value was -17.3% (inactive).

For the compound `Cc1ccc(O)cc1`, the Potency entry is “inactive”.

As to `O=C(CCOCCOCCOCCOCCC(=O)Nc1c(I)cc(I)c(C(=O)O)c1I)Nc1c(I)cc(I)c(C(=O)O)c1I`, the “activity change, negative = cytotoxicity” value was 0.16% [at 42.5 µM] (inactive).

As for `CNCCCC1c2ccccc2C=Cc2ccccc21`, the “activity change, negative = cytotoxicity” value was 2.88% [at 42.5 µM] (inactive).

Consider `Cc1ccc(Br)cc1`, for which the “activity change, negative = cytotoxicity” value is 2.9% (inactive).

For `CCN(O)CC`, the “activity change, negative = cytotoxicity” value was -9.54% (inactive).

With `C1C2OC2C2C1C1CC2C2OC12` (stereo not given), the “activity change, negative = cytotoxicity” value is 5.38% (inactive).

As for `CSc1ccc(/C=C2/C(C)=C(CC(=O)O)c3cc(F)ccc32)cc1`, the “activity change, negative = cytotoxicity” value was -0.287% [at 42.5 µM] (inactive).

With `CCCC(=O)OCCC(C)C`, the “activity change, negative = cytotoxicity” value is 22.6% (inactive).

Turning to `OC[C@@H](O)C(O)[C@@H](O)CO` (stereo not given in full), the “activity change, negative = cytotoxicity” value was -4.68% (inactive).

Take `CC(=O)SCC(CC(=O)c1ccc(C)cc1)C(=O)O` (stereo not given): the “activity change, negative = cytotoxicity” value is 4.62% [at 42.5 µM] (inactive).

In the case of `CCN(CC)C(=O)c1ccc(O)c(OC)c1`, the “activity change, negative = cytotoxicity” value was 5.88% [at 42.5 µM] (inactive).

Regarding `C[C@]12CC[C@@H]3c4ccc(O)cc4CC[C@H]3[C@@H]1CCC2=O`, the Potency entry is “inactive”.

`CCCCC1CCC(=O)O1` (stereo not given): the “activity change, negative = cytotoxicity” value was -1.7% (inactive).

In the case of `CNC[C@H](O)c1ccc(O)c(O)c1`, the Potency entry is “inactive”.

For `COC(=O)CSc1cc(N=c2sc(=O)n3n2CCCC3)c(F)cc1Cl`, the “activity change, negative = cytotoxicity” value is 3.56% (inactive).

Consider `C=C1C[C@@]23CC[C@H]4[C@@](C)(CCC[C@@]4(C)C(=O)O[C@@H]4O[C@H](CO)[C@@H](O)[C@H](O)[C@H]4O)[C@@H]2CC[C@]1(O[C@@H]1O[C@H](CO)[C@@H](O)[C@H](O[C@@H]2O[C@H](CO)[C@@H](O)[C@H](O)[C@H]2O)[C@H]1O[C@@H]1O[C@H](CO)[C@@H](O)[C@H](O)[C@H]1O)C3`, for which the “activity change, negative = cytotoxicity” value is 9.12% (inactive).

On to `CCOC(=O)C1=NN(c2ccccc2)C(=O)C1`, for which the “activity change, negative = cytotoxicity” value is 0.987% (inactive).

In the case of `CCC(C)OC(=O)c1ccc(O)cc1` (stereo not given), the Potency result was “inactive”.

On to `C=C(C)[C@@H]1CCC2=CC(=O)C[C@@H](C)[C@]2(C)C1`, for which the “activity change, negative = cytotoxicity” value is -0.0716% (inactive).

In the case of `CC1=CC[C@@H](C(C)(C)O)CC1`, the “activity change, negative = cytotoxicity” value was -14.4% (inactive).

As to `Cc1ccc(NC=O)c(C)c1`, the “activity change, negative = cytotoxicity” value was 4.16% (inactive).

As to `C1=Cc2ccccc2C1`, the “activity change, negative = cytotoxicity” value is -1.49% (inactive).

Consider `C[C@]12CCC(=O)C=C1[C@@H]1C[C@@H]1[C@H]1[C@@H]3[C@@H]4C[C@@H]4[C@@]4(CCC(=O)O4)[C@@]3(C)CC[C@@H]12`, for which the “activity change, negative = cytotoxicity” value was -4.59% [at 42.5 µM] (inactive).

Regarding `CC(C)CCCO`, the “activity change, negative = cytotoxicity” value was -5.5% (inactive).

Consider `CC(=O)Nc1ccc(N)cc1`, for which the “activity change, negative = cytotoxicity” value was -4.58% (inactive).

In the case of `CCC(C(=O)NC(N)=O)c1ccccc1` (stereo not given), the “activity change, negative = cytotoxicity” value was 2.82% (inactive).

On to `Cn1c(=O)c2c(ncn2CC(O)CO)n(C)c1=O` (stereo not given), for which the “activity change, negative = cytotoxicity” value was -7.17% [at 42.5 µM] (inactive).

Consider `OCC(O)CS` (stereo not given), for which the Potency result was “inactive”.

Turning to `CC/C(=C(/CC)c1ccc(O)cc1)c1ccc(O)cc1`, the Potency result is “inactive”.

For `Nc1ccc(C(=O)OCCCOC(=O)c2ccc(N)cc2)cc1`, the “activity change, negative = cytotoxicity” value was 6.95% (inactive).

Take `NC(=O)c1ccc([N+](=O)[O-])cc1Cl`: the Potency entry was “inactive”.

In the case of `CC/C=C\CCO`, the “activity change, negative = cytotoxicity” value was 1.33% (inactive).
